Reference: PubChem BioAssay (NCATS)
Inconclusive results are not listed. Unmarked numbers belong to inactive results. The source made the active and inactive calls. The call rests on the fitted dose curve; in most records, active means well fitted activation curve with a large enough effect; inconclusive means small, poorly fitted or top-dose-only effect; inactive means flat fitted curve, though single readings scatter. Square brackets hold non-standard residues; d marks the D form. Peptide text beside a SMILES is read from it. ξ: configuration not given here. ξL = CC(C)CC(N)C(=O)O

Assay: qHTS for Hypoxia signaling pathway (HIF-1) agonists against the NCATS CANVASS Library (AID 1347375); further: 0% is about no effect
Details: HRE-bla ME-180 cells, HIF-1 beta-lactamase reporter, 17 h; series mostly up to 38.3 µM
Text: Natural products and their derivatives continue to be wellsprings of nascent therapeutic potential. However, many laboratories have limited resources for biological evaluation, leaving their previously isolated or synthesized compounds largely or completely untested. To address this issue, the Canvass library of natural products was assembled (https://tripod.nih.gov/canvass), in collaboration with academic and industry researchers, for quantitative high-throughput screening (qHTS) across a diverse set of cell-based and biochemical assays. The pure (>85% purity by liquid chromatography/mass spectrometry [LC/MS]) Canvass library of 346 natural products were submitted by 45 academic laboratories and companies around the world. We collected pure natural products to circumvent deconvolution and structure elucidation due to time and resource limitations. The library was formatted into 1536-well plates and evaluated in 50 qHTS (in an 11-pnt concentration series) bioassays with broad scope of disease-relevant mechanisms. The resulting data set from 50 different assays was then systematically analyzed to identify overall trends and specific natural products with interesting biological activities. Reported herein are the results of each individual qHTS and their corresponding assay protocol. During hypoxic conditions, the cellular responses are regulated in large part through the activation of the heterodimeric transcription factor called hypoxia-inducible factor-1 (HIF-1). The assay used is a beta-lactamase reporter gene under control of the hypoxia responsive element (HRE) that has been stably integrated into ME-180 cells. This assay identifies inducers of the HIF-1-signaling pathway. The cytotoxicity of the compound library against HRE-bla ME-180 cell line was tested in parallel by measuring cell viability using CellTiter-Glo assay (Promega, Madison, WI) in the same assay wells. The compounds were also tested for auto fluorescence that may interfere with the biological target readout resulting in potential false positives and/or negatives. National Center for Advancing Translational Sciences (NCATS), Rockville, MD National Institute of Health (NIH), Bethesda, Maryland
HIF-1 agonist assay protocol: HRE-bla ME-180 cells were dispensed at 2,000 cells per well in 6 uL of assay medium containing 0.5% dialyzed FBS into black wall/clear-bottom 1536-well plates using a Multidrop Combi (Thermo Scientific, Waltham, MA) dispenser. After the assay plates were incubated at 37C and 5% CO2 for 5 hrs, 23 nL of compounds dissolved in DMSO, positive controls or DMSO only was transferred to each well of the assay plate using a Pintool station (Kalypsys, San Diego, CA). The assay plates were incubated at 37C and 5% CO2 for 17 hrs. One uL of LiveBLAzerTM B/G FRET substrate (CCF4-AM) (Life Technologies) was added to each well using a Flying Reagent Dispenser (Aurora Discovery, San Diego, CA). After 2 hr incubation at room temperature, fluorescence intensity (405 nm excitation, 460 nm and 530 nm emissions) was measured using an Envision plate reader (PerkinElmer, Shelton, CT). To assess cell viability (and for data normalization), 4uL of CellTiter-Glo (Promega) was added to the assay plate using the BioRAPTR dispenser and incubated at room temperature for 30 min. Luminescence signal was obtained using the ViewLux microplate reader (PerkinElmer) using a clear emission mirror, and a 15 sec exposure time, 1x binning settings.

SMILES	outcome	activation
C/C(=C\[C@H](C)C(=O)/C=C/CC1CC(=O)NC(=O)C1)[C@@H]1OC(=O)/C=C/CC/C=C/C[C@@H](O)[C@@H]1C	inactive	–
CC[C@H]1[C@H](C)[C@H](c2cc(OC)c(OC)cc2OC)[C@@H](C)[C@H](c2cc(OC)c(OC)cc2OC)[C@@]12C=C(OC)C(=O)C=C2OC	inactive	–
C[C@@H]1CC[C@]2(C(=O)O)CC[C@]3(C)C(=C2[C@H]1C)CC[C@@H]1[C@@]2(C)CC[C@H](O)C(C)(C)[C@@H]2CC[C@]13C	inactive	–
COc1cc2c(c(O)c1O)C(=O)c1c(coc1C)C2=O	inactive	–
C/C(=C\[C@H](C)C(=O)C[C@H](O)CC1CC(=O)NC(=O)C1)[C@@H]1OC(=O)CCCC/C=C/C[C@@H](O)[C@@H]1C	inactive	–
C=C[C@@](C)(O)CC[C@@H]1[C@@]2(C)CCCC(C)(C)[C@@H]2CC[C@@]1(C)O	inactive	–
CO[C@H]1/C=C/CCCCC(=O)O[C@@H](/C(C)=C/[C@H](C)C(=O)C[C@H](O)CC2CC(=O)NC(=O)C2)[C@@H](C)C1	inactive	–
COc1ccc([C@@H]2c3cc4c(cc3C(=O)C(C)C2C)OCO4)cc1OC (stereo not given in full)	inactive	–
CC1=C[C@H]2[C@H]3C(=O)C(c4ccc(O)cc4)=C[C@@]3(c3ccc(O)cc3)[C@@H]1C(=O)[C@]2(C)O	inactive	–
C[C@@]12CCC[C@@](C)(C(=O)OP(=O)(O)OC[C@H]3O[C@@H](n4cnc5c(N)ncnc54)[C@H](O)[C@@H]3O)[C@H]1C[C@@H](O)[C@@]13C[C@@H](CC[C@@H]21)[C@](C)(O)C3	inactive	–
CC[C@@H](C)[C@H]1NC(=O)C(CC(C)C)NC(=O)[C@@H](CC(C)C)NC(=O)[C@H](Cc2c[nH]c3ccccc23)NC(=O)CNC(=O)[C@@H](CC(N)=O)NC1=O (stereo partly drawn) (cyclo(GW[dL][ξL][dI][dN]))	inactive	–
C[C@]12CC[C@]3(C1)[C@H](CC2=O)C[C@@H](OC(=O)c1ccccc1)[C@H]1[C@](C)(C(=O)O)CCC[C@@]13C	inactive	–
C/C(=C\CC[C@@H](C)[C@H]1CC[C@]2(C)C3=CCC4C(C)(C)[C@@H](O)C[C@@H](O)[C@]4(C)C3[C@H](O)C[C@@]12C)CO (stereo not given in full)	inactive	–
Cc1cc(O)cc2c1C(=O)c1c(O)cc(O)cc1C2=O	inactive	–
CC(C)=CCC[C@]12c3cc4c(cc3CC[C@@]1(C)[C@H](C)CC[C@@H]2O)[nH]c1ccccc14	inactive	–
O=c1cc(-c2ccc(O)cc2)oc2cc(O)c([C@@H]3OC(CO)[C@H](O)[C@@H](O)[C@H]3O)c(O)c12 (stereo not given in full)	inactive	–
Cc1cc(C)c(O)c(C(=O)CC2CC(=O)NC(=O)C2)c1	inactive	–
C/C=C(/C)c1c(Cl)c(O)c(C)c2c1Oc1c(Cl)c(O)c(Cl)c(C)c1C(=O)O2	inactive	–
C[C@H]1CCC2(OC1)O[C@H]1C[C@H]3[C@@H]4CC(=O)[C@]5(O)C[C@H](O)CC[C@@]5(C)[C@H]4CC[C@@]3(C)[C@H]1[C@H]2C (stereo not given in full)	inactive	–
C/C(=C\[C@@H](C)CC/C=C/CC/C=C/C(=O)O)[C@@H](O)[C@H](C)C(=O)CCCC1CC(=O)NC(=O)C1	inactive	–

SMILES	outcome	activation
COc1ccc([C@@H]2CC(=O)c3c(cc(O)c(C/C=C(\C)CCC=C(C)C)c3O)O2)cc1	–	1.16% [at 7.64 µM]
[C-]#[N+][C@@]12C(=O)[C@@H]3[C@@H](O[C@@]4(C(=O)N(C)c5cccc1c54)C3(C)C)C(=O)[C@@]2(C)C=C	inactive	–
COc1ccc(-c2oc3cc(OC)cc(OC)c3c(=O)c2O)cc1	inactive	–
C/C(=C\[C@H](C)C(=O)C[C@H](O)CC1CC(=O)NC(=O)C1)[C@@H]1OC(=O)CCCC/C=C/[C@@H](O)C[C@@H]1C	inactive	–
CC[C@@H](c1cc(OC)c(OC)cc1OC)[C@H](C)[C@@H](/C(C)=C/c1cc(OC)c(OC)cc1OC)c1cc(OC)c(OC)cc1OC	inactive	–
COc1cc2ccc(=O)oc2c(O)c1O[C@@H]1O[C@H](CO)[C@@H](O)[C@H](O)[C@H]1O	inactive	–
CO[C@@H](C[C@@H](C)[C@@H](O)/C=C/C=C/CNC(=O)C(C)(C)[C@H](O)\C(C)=C/C=C\C=C\Cc1cnco1)[C@]1(O)[C@@H](C)C(=O)N(C)[C@@]12COC2=O	inactive	–
O=c1cc(-c2ccc(O)c(O)c2)oc2cc(O[C@@H]3O[C@H](CO)[C@@H](O)[C@H](O)[C@H]3O)cc(O)c12	inactive	–
CC1=C2CC[C@]3(C)[C@H](CC=C4[C@@H]5CC(C)(C)CC[C@@H]5C(=O)[C@H](O)[C@]43C)[C@@]2(C)C=C(O)C1=O	inactive	–
O=C1OC(CCO)c2cccc(O)c21 (stereo not given)	inactive	–
CO[C@H]1[C@@H](OC(=O)/C(C)=C\[C@@H]2O[C@@H]2[C@H]2O[C@H]2C)[C@H](O)[C@H](OCC23C[C@@H]4[C@H](C)CC[C@H]4C4(C=O)CC2C=C(C(C)C)C34C(=O)O)O[C@@H]1C (stereo not given in full)	inactive	–
COc1c(O)cc(O)c2c(=O)cc(-c3ccccc3)oc12	inactive	–
O=C1c2c(O)cc(O)cc2OC(c2ccc(O)cc2)C1O (stereo not given)	inactive	–
COc1c(O)cc2c(c1O)C(=O)c1c(coc1C)C2=O	inactive	–
C/C(=C\[C@@H](C)CC/C=C/CC/C=C/C(=O)O)[C@H](O)[C@H](C)C(=O)CCCC1CC(=O)NC(=O)C1	inactive	–
O=Cc1ccc2n1C[C@]1(OC2)O[C@H](CO)[C@@H](O)[C@@H]1O	inactive	–
CC(=O)c1c(C)cc2c(c1O)C(=O)c1c(O)cc(O)cc1C2=O	inactive	–
C/C=C(/C)c1c(Cl)c(OC)c(C)c2c1Oc1c(Cl)c(O)c(Cl)c(C)c1C(=O)O2	inactive	–
COC(=O)c1cc2cc3c(c(O)c2c(=O)o1)OC1(CC3)CC2=C(O1)C(=O)c1c(O)c(OC)cc(OC)c1C2=O (stereo not given)	inactive	–
C[C@H](CCC(O)C(C)(O)CO)[C@@]1(O)CC[C@@]2(C)C3=C(CC[C@@]21C)[C@@]1(C)CCC(OC(=O)CCC(=O)O)C(C)(C)[C@@H]1CC3 (stereo not given in full)	inactive	–
